Common to all, as to test: Primary qHTS to identify gynecologic anti-cancer compounds using libraries of approved drugs and bioactive compounds (AID 1345084); also: nearly all actives have a fitted effect of over 55% in size
On the technique in general: qHTS replaces the single test concentration by a dilution series.

For one assay, the system named is CASKI. The following applies: Gynecologic cancer cell panel viability, ATPlite luminescence, 48 h; series mostly up to 57.5 µM. The essentials: (§1)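 Measured: luminescence after ATPlite addition (15 min, RT). Exposure: 48 h, 37 C, 5% CO2.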
A general note: Cellular ATP, detected with luciferase, serves as a proxy for viable cell number.

Another assay has as its system Es-2. The conditions noted are these: Gynecologic cancer cell panel viability, ATPlite luminescence, 48 h; series mostly up to 57.5 µM. The essentials: as §1
A further assay relates to HeLa. The following applies: Gynecologic cancer cell panel viability, ATPlite luminescence, 48 h; series mostly up to 57.5 µM. The essentials:
as §1

The test system of the next assay is Hek293T. The conditions noted are these: Gynecologic cancer cell panel viability, ATPlite luminescence, 48 h, control line for the selectivity index; series mostly up to 57.5 µM. Summed up:
as §1

Another assay concerns JEG-3. The following applies: Gynecologic cancer cell panel viability, ATPlite luminescence, 48 h; series mostly up to 57.5 µM. Summed up: as §1
The test system of a further assay is OV90. The conditions noted are these: Gynecologic cancer cell panel viability, ATPlite luminescence, 48 h; series mostly up to 57.5 µM. The essentials: as §1
In the next assay the test system is PA-1. The conditions noted are these: Gynecologic cancer cell panel viability, ATPlite luminescence, 48 h; series mostly up to 57.5 µM. Summed up:
as §1

The next assay has as its system Tov-21-G. The conditions noted are these: Gynecologic cancer cell panel viability, ATPlite luminescence, 48 h; series mostly up to 57.5 µM. The essentials:
as §1

The test system of the next assay is Tov112D. The following applies: Gynecologic cancer cell panel viability, ATPlite luminescence, 48 h; series mostly up to 57.5 µM. The essentials: as §1
The next assay concerns SKOV3. The following applies: Gynecologic cancer cell panel viability, ATPlite luminescence, 48 h; series mostly up to 57.5 µM. The essentials:
as §1

Records with an inconclusive call do not appear. Activity calls are given as the source filed them. Calls follow the shape of the dose curve; as a rule, active = well fitted cell-killing curve with a large enough effect; inconclusive = small, poorly fitted or top-dose-only effect, or effect the other way; inactive = flat fitted curve, though single readings scatter.
Potency is read from the fitted curve at half-maximal effect.

With `NS(=O)(=O)c1cc(C(=O)O)cc(N2CCCC2)c1Oc1ccccc1`, the Potency entry in the assay with CASKI, in the assay with Es-2, in the assay with HeLa, with Hek293T, in the assay with JEG-3 and in the assay on OV90 was “inactive” throughout. Further, the Potency result in the assay with PA-1, with Tov-21-G and in the assay on Tov112D was “inactive” throughout.

As for `O=C(O)C(Cc1cc(I)c(O)c(I)c1)c1ccccc1` (centres undefined), the Potency entry with CASKI, in the assay on Es-2, with HeLa, with Hek293T, in the assay on JEG-3 and in the assay with OV90 was “inactive” each time. Besides, the Potency result in the assay with SKOV3, in the assay with Tov-21-G and in the assay with Tov112D was “inactive” throughout.

With `Oc1ccc(Cl)cc1Cc1cc(Cl)ccc1O`, the Potency entry with CASKI, in the assay with Es-2, with HeLa, in the assay on Hek293T, with JEG-3 and with OV90 was “inactive” in each case. Also, the Potency result with PA-1, with Tov-21-G and in the assay on Tov112D was “inactive” throughout.

`CC(C)(C)NC[C@H](O)COc1nsnc1N1CCOCC1`: the Potency result in the assay on CASKI, in the assay with Es-2, in the assay with HeLa, with Hek293T, with JEG-3 and in the assay with OV90 was “inactive” throughout. The Potency entry in the assay with PA-1, with Tov-21-G and with Tov112D was “inactive” throughout.

Regarding `CN1CCN(C2=Nc3ccccc3Sc3ccc(Cl)cc32)CC1`, the Potency result with CASKI, with Es-2, in the assay with HeLa, in the assay with Hek293T, with JEG-3 and in the assay with OV90 was “inactive” in each case. Besides, the Potency entry in the assay on SKOV3, in the assay on Tov-21-G and in the assay with Tov112D was “inactive” in each case.

On to `Cc1ccc(-c2ncc(Cl)cc2-c2ccc(S(C)(=O)=O)cc2)cn1`, for which the Potency entry in the assay on CASKI, with Es-2, in the assay on HeLa, in the assay with Hek293T, in the assay on JEG-3 and with OV90 was “inactive” in each case. Moreover, the Potency result in the assay on SKOV3, in the assay with Tov-21-G and in the assay with Tov112D was “inactive” in each case.

As to `CCCN(CCc1cccs1)[C@H]1CCc2c(O)cccc2C1`, the Potency entry in the assay on CASKI, with Es-2, in the assay with HeLa, in the assay with Hek293T, in the assay with JEG-3 and with OV90 was “inactive” throughout. The Potency entry in the assay on PA-1, in the assay with Tov-21-G and with Tov112D was “inactive” each time.

Turning to `Cc1cc(C)cc(OCC2CNC(=O)O2)c1` (centres undefined), the Potency result in the assay on CASKI, in the assay on Es-2, with HeLa, in the assay with Hek293T, in the assay with JEG-3 and in the assay with OV90 was “inactive” in each case. The Potency entry in the assay with PA-1, in the assay with Tov-21-G and in the assay with Tov112D was “inactive” in each case.

As to `CC(=O)NCCCCCC(=O)O`, the Potency result with CASKI, with Es-2, with HeLa, with Hek293T, in the assay on JEG-3 and in the assay on OV90 was “inactive” throughout. In addition, the Potency result in the assay on PA-1, in the assay with Tov-21-G and in the assay on Tov112D was “inactive” throughout.

Consider `Nc1nc(N)c(-c2ccccc2)s1`, for which the Potency result in the assay on CASKI, with Es-2, with HeLa, with Hek293T, in the assay with JEG-3 and with OV90 was “inactive” throughout. The Potency entry with SKOV3, with Tov-21-G and with Tov112D was “inactive” in each case.

With `CC(=O)OCC(=O)[C@H]1CC[C@H]2[C@@H]3CCC4=CC(=O)CC[C@]4(C)[C@H]3CC[C@]12C`, the Potency entry in the assay with CASKI, in the assay on Es-2, with Hek293T, with JEG-3, in the assay on OV90 and in the assay with SKOV3 was “inactive” throughout. Further, the Potency entry in the assay on Tov-21-G and in the assay on Tov112D was “inactive” each time. The Potency in the assay with HeLa was 11.2 µM (active).

Regarding `O=C(c1ccc(F)cc1)C1CCN(CCn2c(=S)[nH]c3ccccc3c2=O)CC1`, the Potency result with CASKI, in the assay on Es-2, in the assay on HeLa, in the assay on Hek293T, with JEG-3 and with OV90 was “inactive” each time. In addition, the Potency entry in the assay with SKOV3, in the assay on Tov-21-G and in the assay with Tov112D was “inactive” each time.

In the case of `O=[N+]([O-])c1cccc(S(=O)(=O)NCCNS(=O)(=O)c2cccc([N+](=O)[O-])c2)c1`, the Potency result with CASKI, with Es-2, in the assay with HeLa, in the assay on Hek293T, in the assay on JEG-3 and in the assay with OV90 was “inactive” throughout. For the same molecule, the Potency result with PA-1, with Tov-21-G and in the assay on Tov112D was “inactive” throughout.

As for `O=C(O)CCc1nc2ccccc2[nH]1`, the Potency entry in the assay with CASKI, in the assay on Es-2, with HeLa, in the assay with Hek293T, in the assay with JEG-3 and in the assay on OV90 was “inactive” in each case. The Potency result in the assay with SKOV3, in the assay on Tov-21-G and with Tov112D was “inactive” each time.

Turning to `CC(C)NCC(O)c1ccc2ccccc2c1` (centres undefined), the Potency result with CASKI, in the assay on Es-2, in the assay on HeLa, with Hek293T, in the assay on JEG-3 and in the assay on OV90 was “inactive” each time. For the same molecule, the Potency result with PA-1, in the assay on Tov-21-G and in the assay on Tov112D was “inactive” each time.

On to `O=C1C(CCS(=O)c2ccccc2)C(=O)N(c2ccccc2)N1c1ccccc1` (centres undefined), for which the Potency result with CASKI, in the assay on Es-2, in the assay with HeLa, with Hek293T, in the assay with JEG-3 and with OV90 was “inactive” in each case. Also, the Potency entry with PA-1, in the assay on Tov-21-G and in the assay with Tov112D was “inactive” each time.

For `O=C(Nc1cccc(C2=NCCN2)c1)Nc1cccc(C2=NCCN2)c1`, the Potency result with CASKI, in the assay on Es-2, in the assay with HeLa, in the assay with Hek293T, in the assay on JEG-3 and in the assay with OV90 was “inactive” each time. Also, the Potency entry in the assay with PA-1 and in the assay with Tov112D was “inactive” each time.

As for `COc1cc(C)nc(-n2nc(C)cc2OC)n1`, the Potency result in the assay with CASKI, in the assay with Es-2, with HeLa, in the assay with Hek293T, in the assay with JEG-3 and in the assay with OV90 was “inactive” throughout. The Potency result in the assay on PA-1, with Tov-21-G and in the assay with Tov112D was “inactive” throughout.

Consider `COc1cc([C@H]2Oc3cc([C@H]4Oc5cc(O)cc(O)c5C(=O)[C@@H]4O)ccc3O[C@@H]2CO)ccc1O`, for which the Potency result with CASKI, in the assay with Es-2, in the assay on HeLa, in the assay on Hek293T, with JEG-3 and with OV90 was “inactive” throughout. The Potency result in the assay on SKOV3, in the assay on Tov-21-G and with Tov112D was “inactive” each time.

In the case of `CCc1oc2ccccc2c1C(=O)c1cc(I)c(O)c(I)c1`, the Potency result with CASKI, with Es-2, in the assay with HeLa, in the assay on Hek293T, with JEG-3 and in the assay with OV90 was “inactive” each time. The Potency entry in the assay with PA-1, in the assay on Tov-21-G and in the assay with Tov112D was “inactive” each time.

`C[C@H]1[C@H]2CC[C@H]3[C@@H]4CC=C5C[C@@H](N(C)C)CC[C@]5(C)[C@H]4CC[C@]23CN1C`: the Potency entry in the assay on CASKI, in the assay on Es-2, in the assay with HeLa, with Hek293T, with JEG-3 and in the assay on PA-1 was “inactive” in each case. Moreover, in the assay on Tov112D, the Potency entry was “inactive”. The Potency in the assay with OV90 is 15.8 µM (active).

`CC[N+](C)(CC)CCOC(=O)C(O)(c1ccccc1)C1CCCCC1` (centres undefined): the Potency result in the assay on CASKI, with Es-2, in the assay with HeLa, in the assay on Hek293T, in the assay on JEG-3 and with OV90 was “inactive” each time. In addition, the Potency entry with PA-1, in the assay with Tov-21-G and with Tov112D was “inactive” in each case.

As to `C[C@@]12C(=O)OC(=O)[C@]1(C)C1CCC2O1`, the Potency in the assay with CASKI is 6.31 µM (active); in the assay on Es-2, 10 µM (active); with HeLa, 3.55 µM (active); with Hek293T, 10 µM (active); in the assay with JEG-3 it was 11.2 µM (active); in the assay with OV90 it was 3.16 µM (active). Moreover, the Potency was 8.91 µM (active) in the assay with SKOV3, 8.91 µM (active) in the assay on Tov-21-G and 14.1 µM (active) with Tov112D.

On to `O=C(O)Cc1csc(-c2ccc(Cl)cc2)n1`, for which the Potency entry with CASKI, in the assay with Es-2, in the assay with HeLa, in the assay on Hek293T, with JEG-3 and in the assay with OV90 was “inactive” each time. Also, the Potency result in the assay with PA-1, in the assay with Tov-21-G and in the assay with Tov112D was “inactive” each time.

The values above are taken from PubChem BioAssay (NCATS).
